The record followed here is PubChem BioAssay (NCI).

About 79,000 compounds went through this panel and 15% of them were active in at least one assay; those are over-represented in the sample as a whole. Values without a mark were called inactive. Activity calls are given as the source filed them. No stated cut-off is given here; in the data, active means growth inhibition above about 70%; inactive means the rest.

Assay [1] can be described thus: NCI Yeast Anticancer Drug Screen. Data for the rad50 strain (AID 155).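 Further: 0% = growth of vehicle-only cultures of the same strain.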 The conditions noted are these: S. cerevisiae rad50 strain growth inhibition, stronger effect = higher value. The method in brief: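 A DNA repair-deficient yeast mutant serves as the test organism; compound-induced growth inhibition is calculated against vehicle-treated cells.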
Assay [2] can be described thus: NCI Yeast Anticancer Drug Screen. Data for the mec2-1 strain (AID 157). The conditions noted are these: S. cerevisiae mec2-1 strain, stronger effect = higher value. The method in brief:
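Compounds were applied to mec2-1 yeast cells. Their growth was then compared with that of vehicle-treated cultures to give growth inhibition.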

Assay [3] is described as follows: NCI Yeast Anticancer Drug Screen. Data for the sgs1 mgt1 strain (AID 161).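 Further: 0% = growth of cultures given vehicle only.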 The conditions noted are these: S. cerevisiae sgs1 mgt1 strain, stronger effect = higher value. The method in brief: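 Percent growth inhibition was derived by comparing compound-exposed mutant yeast with vehicle-exposed cultures. The strain carries alterations in DNA damage repair.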
A short description of assay [4]: NCI Yeast Anticancer Drug Screen. Data for the cln2 rad14 strain (AID 165).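 Further: 0% = growth equal to vehicle treated cultures.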 The conditions noted are these: S. cerevisiae cln2 rad14 strain, stronger effect = higher value. The method in brief:
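Strain: cln2 rad14 yeast, altered in cell cycle control and DNA damage repair. Read-out: growth inhibition vs vehicle.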

A short description of assay [5]: NCI Yeast Anticancer Drug Screen. Data for the bub3 strain (AID 167). The conditions noted are these: S. cerevisiae bub3 mutant strain, stronger effect = higher value. The method in brief:
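Inhibition values come from growth of compound-treated mutant yeast normalised to vehicle-treated controls.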

Assay [6] in a line: NCI Yeast Anticancer Drug Screen. Data for the mlh1 rad18 strain (AID 175). The conditions noted are these: S. cerevisiae mlh1 rad18 strain growth inhibition, stronger effect = higher value. Summed up: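 A repair-deficient yeast strain is exposed to test compound, and growth is scored relative to vehicle-treated controls.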
The mark [7] stands for this setting: at 5.0 µM (retest, dose inferred, filed as 0.5).
Setting [8] is: at 50.0 µM (retest, dose inferred, filed as 5.0).

`Cc1cc(C(=O)O)c(C)cc1SSc1cc(C)c(C(=O)O)cc1C`: the growth inhibition is -12% in assay [1] (setting [7]); 72% (active) in assay [1] (setting [8]); 51.4% in assay [1] (at 50.0 µM); 11% in assay [2] (setting [7]); 74% (active) in assay [2] (setting [8]); 9.25% in assay [2] (at 50.0 µM). Besides, the growth inhibition in assay [3] (setting [7]) was 4%; in assay [3] (setting [8]) it was 76% (active); in assay [3] (at 50.0 µM), 54.7%; in assay [4] (setting [7]) it was -5%; in assay [4] (setting [8]), 70% (active); in assay [4] (at 50.0 µM), 3.7%. For the same compound, the growth inhibition was -13% in assay [5] (setting [7]); 63% in assay [5] (setting [8]); 41.4% in assay [5] (at 50.0 µM); -3% in assay [6] (setting [7]); 81% (active) in assay [6] (setting [8]); 69.2% in assay [6] (at 50.0 µM).
In the case of `O=C1/C(=C/c2ccccc2[N+](=O)[O-])COc2ccccc21`, the growth inhibition in assay [1] (setting [7]) is 37%; in assay [1] (setting [8]), 94% (active); in assay [1] (at 50.0 µM), -4%; in assay [2] (setting [7]) it was 28%; in assay [2] (setting [8]) it was 96% (active); in assay [2] (at 50.0 µM), 12.7%. Besides, the growth inhibition is 21% in assay [3] (setting [7]); 92% (active) in assay [3] (setting [8]); 13.2% in assay [3] (at 50.0 µM); 28% in assay [4] (setting [7]); 94% (active) in assay [4] (setting [8]); 8.75% in assay [4] (at 50.0 µM). The growth inhibition was 34% in assay [5] (setting [7]); 98% (active) in assay [5] (setting [8]); 15.1% in assay [5] (at 50.0 µM); 23% in assay [6] (setting [7]); 98% (active) in assay [6] (setting [8]); 8.65% in assay [6] (at 50.0 µM).
As for `c1ccc(NN=C(c2ccccc2)c2ccccc2)cc1`, the growth inhibition is -2% in assay [1] (setting [7]); 76% (active) in assay [1] (setting [8]); 94.2% (active) in assay [1] (at 50.0 µM); -17% in assay [2] (setting [7]); 55% in assay [2] (setting [8]); 94.3% (active) in assay [2] (at 50.0 µM). The growth inhibition in assay [3] (setting [7]) is 7%; in assay [3] (setting [8]) it was 68%; in assay [3] (at 50.0 µM), 95.8% (active); in assay [4] (setting [7]) it was 1%; in assay [4] (setting [8]), 63%; in assay [4] (at 50.0 µM), 91.8% (active). Further, the growth inhibition in assay [5] (setting [7]) was 12%; in assay [5] (setting [8]), 83% (active); in assay [5] (at 50.0 µM), 93.8% (active); in assay [6] (setting [7]), 12%; in assay [6] (setting [8]), 91% (active); in assay [6] (at 50.0 µM) it was 95.2% (active).
In the case of `Cc1nn(C(=O)c2ccncc2)c(C)c1N=Nc1ccccc1[N+](=O)[O-]`, the growth inhibition was 49% in assay [1] (setting [7]); 96% (active) in assay [1] (setting [8]); 61.3% in assay [1] (at 50.0 µM); 11% in assay [2] (setting [7]); 93% (active) in assay [2] (setting [8]); 20.6% in assay [2] (at 50.0 µM). For the same compound, the growth inhibition in assay [3] (setting [7]) was 11%; in assay [3] (setting [8]), 90% (active); in assay [3] (at 50.0 µM), 84.8% (active); in assay [4] (setting [7]), 21%; in assay [4] (setting [8]), 6%; in assay [4] (at 50.0 µM) it was -3.25%. In addition, the growth inhibition was -1% in assay [5] (setting [7]); 14% in assay [5] (setting [8]); 2.4% in assay [5] (at 50.0 µM); 4% in assay [6] (setting [7]); 94% (active) in assay [6] (setting [8]); 26.1% in assay [6] (at 50.0 µM).
As to `Oc1[nH]c2ccccc2c1N=NC(=S)N1CCCC1`, the growth inhibition was 15% in assay [1] (setting [7]); 65% in assay [1] (setting [8]); 33.5% in assay [1] (at 50.0 µM); 5% in assay [2] (setting [7]); 64% in assay [2] (setting [8]); 58.6% in assay [2] (at 50.0 µM). In addition, the growth inhibition is 7% in assay [3] (setting [7]); 42% in assay [3] (setting [8]); 54.6% in assay [3] (at 50.0 µM); 11% in assay [4] (setting [7]); 48% in assay [4] (setting [8]); 55% in assay [4] (at 50.0 µM). The growth inhibition in assay [5] (setting [7]) is 26%; in assay [5] (setting [8]) it was 74% (active); in assay [5] (at 50.0 µM), 61.6%; in assay [6] (setting [7]), 13%; in assay [6] (setting [8]), 68%; in assay [6] (at 50.0 µM), 57.8%.
With `Cc1ccc2nc(C[n+]3cccc4ccccc43)ccc2c1`, the growth inhibition is 96% (active) in assay [1] (setting [7]); 99% (active) in assay [1] (setting [8]); 88.8% (active) in assay [1] (at 50.0 µM); 95% (active) in assay [2] (setting [7]); 100% (active) in assay [2] (setting [8]); 81.1% (active) in assay [2] (at 50.0 µM). For the same compound, the growth inhibition was 88% (active) in assay [3] (setting [7]); 99% (active) in assay [3] (setting [8]); 99.4% (active) in assay [3] (at 50.0 µM); 92% (active) in assay [4] (setting [7]); 98% (active) in assay [4] (setting [8]); 99% (active) in assay [4] (at 50.0 µM). The growth inhibition was 96% (active) in assay [5] (setting [7]); 99% (active) in assay [5] (setting [8]); 99.7% (active) in assay [5] (at 50.0 µM); 96% (active) in assay [6] (setting [7]); 99% (active) in assay [6] (setting [8]); 99.5% (active) in assay [6] (at 50.0 µM).
On to `CCOC(=O)Cc1csc(/C=C/c2ccc(OC)c(OC)c2)n1`, for which the growth inhibition was -15% in assay [1] (setting [7]); 8% in assay [1] (setting [8]); 17.2% in assay [1] (at 50.0 µM); -1% in assay [2] (setting [7]); 20% in assay [2] (setting [8]); 11.8% in assay [2] (at 50.0 µM). The growth inhibition is -13% in assay [3] (setting [7]); 14% in assay [3] (setting [8]); 6.9% in assay [3] (at 50.0 µM); 3% in assay [4] (setting [7]); 37% in assay [4] (setting [8]); -37.2% in assay [4] (at 50.0 µM). Also, the growth inhibition was 7% in assay [5] (setting [7]); 8% in assay [5] (setting [8]); -12.7% in assay [5] (at 50.0 µM); 1% in assay [6] (setting [7]); 18% in assay [6] (setting [8]); 21.4% in assay [6] (at 50.0 µM).
In the case of `S=C1NC2=C(COC/C2=C\c2ccccc2Cl)C(c2ccccc2Cl)N1` (stereo not given), the growth inhibition was 94% (active) in assay [1] (setting [7]); 94% (active) in assay [1] (setting [8]); 76.9% (active) in assay [1] (at 50.0 µM); 47% in assay [2] (setting [7]); 96% (active) in assay [2] (setting [8]); 81.5% (active) in assay [2] (at 50.0 µM). Further, the growth inhibition in assay [3] (setting [7]) is 55%; in assay [3] (setting [8]), 97% (active); in assay [3] (at 50.0 µM) it was 79.2% (active); in assay [4] (setting [7]), 53%; in assay [4] (setting [8]), 96% (active); in assay [4] (at 50.0 µM), 76.8% (active). The growth inhibition in assay [5] (setting [7]) was 58%; in assay [5] (setting [8]), 96% (active); in assay [5] (at 50.0 µM), 82% (active); in assay [6] (setting [7]), 92% (active); in assay [6] (setting [8]), 94% (active); in assay [6] (at 50.0 µM), 81.3% (active).
Consider `COc1ccc2c(C#N)cc3c(c[n+](C)c4ccccc34)c2c1`, for which the growth inhibition in assay [1] (setting [7]) is 25%; in assay [1] (setting [8]), 78% (active); in assay [1] (at 50.0 µM), 92% (active); in assay [2] (setting [7]), 13%; in assay [2] (setting [8]) it was 58%; in assay [2] (at 50.0 µM), 86.4% (active). The growth inhibition in assay [3] (setting [7]) is 19%; in assay [3] (setting [8]) it was 71% (active); in assay [3] (at 50.0 µM), 87.8% (active); in assay [4] (setting [7]), 15%; in assay [4] (setting [8]), 48%; in assay [4] (at 50.0 µM), 80.7% (active). Further, the growth inhibition in assay [5] (setting [7]) was -2%; in assay [5] (setting [8]), 65%; in assay [5] (at 50.0 µM), 78% (active); in assay [6] (setting [7]), 21%; in assay [6] (setting [8]), 83% (active); in assay [6] (at 50.0 µM) it was 92% (active).
On to `O=C(Oc1ccc(/C=C/[n+]2ccccc2)c(OC(=O)c2ccccc2)c1)c1ccccc1`, for which the growth inhibition in assay [1] (setting [7]) was -4%; in assay [1] (setting [8]) it was 93% (active); in assay [1] (at 50.0 µM), 49.6%; in assay [2] (setting [7]), 14%; in assay [2] (setting [8]), 97% (active); in assay [2] (at 50.0 µM) it was 18.7%. For the same compound, the growth inhibition in assay [3] (setting [7]) is -11%; in assay [3] (setting [8]), 95% (active); in assay [3] (at 50.0 µM), 70.2% (active); in assay [4] (setting [7]) it was -8%; in assay [4] (setting [8]), 91% (active); in assay [4] (at 50.0 µM), 5.7%. For the same compound, the growth inhibition in assay [5] (setting [7]) was 1%; in assay [5] (setting [8]), 83% (active); in assay [5] (at 50.0 µM), -1.45%; in assay [6] (setting [7]), 7%; in assay [6] (setting [8]) it was 98% (active); in assay [6] (at 50.0 µM) it was 48.7%.
